In PubChem BioAssay:
Inconclusive results are not listed. Activity calls are given as the source filed them.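 Rule for the calls, unless noted: active = differentiation response of at least 50%, scaled between solvent and reference control, from cells with both markers; inactive = the rest.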

Tests used:
[1] = yeast TOR pathway RPL19A-GFP modulators, primary screen, cell-based, S. cerevisiae, multiplex flow cytometry (AID 1862; in the data active = percent of DMSO control GFP below about 86%;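 note: lower values mimic rapamycin by blocking the RPL19A rise seen in DMSO cells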); conditions: S. cerevisiae RPL19A-GFP strain, flow cytometry fluorescence, 3 h; at 10 µM; stronger effect = lower value
[2] = modulators of MEP2-GFP levels in yeast, primary screen, S. cerevisiae, multiplex flow cytometry (AID 1867;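 active = GFP response, as percent of the DMSO control, above the screen-wide mean plus 3 SD, about 139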;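 note: median GFP channel fluorescence of barcode-gated MEP2-GFP cells measured by flow cytometry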); conditions: S. cerevisiae MEP2-GFP strain, 3 h, at 10 µM, stronger effect = higher value, 100% means same as DMSO wells
[3] = modulators of CIT2-GFP expression in yeast, primary screen, S. cerevisiae, GFP fusion, multiplex flow cytometry (AID 1870;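 active = percent response above a set limit, the screen-wide mean plus 3 SD, cut at about 130% in these data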;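 note: barcoded CIT2-GFP strain pooled with four other GFP strains with rapamycin as positive control; median GFP fluorescence per well over plate mean of DMSO wells so 100% = DMSO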); conditions: 3 h, at 10 µM, stronger effect = higher value
[4] = modulators of LAP4-GFP expression in yeast, primary screen, S. cerevisiae, multiplex flow cytometry (AID 1873;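 active = GFP signal, as percent of the solvent control, above the screen mean plus 3 SD, about 149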); conditions: 3 h, at 10 µM, stronger effect = higher value
[5] = modulators of AGP1-GFP expression in yeast TOR pathway, primary screen, cell-based, multiplex flow cytometry, S. cerevisiae (AID 1887;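 active = GFP signal above the screen-wide mean plus 3 SD, that is over about 124.5% of the solvent control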;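 note: AGP1-GFP fusion strain of S. cerevisiae within a five-strain barcoded multiplex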); conditions: 3 h, at 10 µM, stronger effect = higher value
[6] = inhibitors of CD8+ T cell-vesicle binding, pilot screen, LFA-1/ICAM-1 modulator project, MLPCN validation set, flow cytometry (AID 2523;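 active = response below a set limit, under 55% cells CD8-positive and vesicle-bound, and CD8 cells' 90th-percentile brightness under 279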;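 for vesicle binding response: mean PE anti-B7-1 fluorescence of CD8+ cells relative to row control; 100% = QL9-loaded vesicles with DMSO vehicle in the same plate row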); conditions: 2C mouse CD8+ T cells, at 7 µM, stronger effect = lower value; double positive events: measured here: CD8+/vesicle+ event percentage
[7] = target: Integrin beta-1 (Homo sapiens) + Integrin alpha-4 (Homo sapiens) (UniProt P13612+P05556); assay: inhibition of HUTS-21 binding to VLA-4, pilot screen, VLA-4 allosteric modulator project, U937 cells, HUTS-21 mAb, flow cytometry, validation set (AID 2674;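 active = inhibition above 50%, about 3 SD of the validation set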;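 note: antibody binding induced by the VLA-4 ligand LDV present at three times its Kd; 0% = LDV ligand with antibody and no compound and 100% = antibody without LDV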); conditions: HUTS-21 LIBS mAb binding, at 6.7 µM, stronger effect = higher value, binding induced by LDV ligand
Sequence of Integrin beta-1 (Homo sapiens) + Integrin alpha-4 (Homo sapiens) (P05556 whole entry, looked up): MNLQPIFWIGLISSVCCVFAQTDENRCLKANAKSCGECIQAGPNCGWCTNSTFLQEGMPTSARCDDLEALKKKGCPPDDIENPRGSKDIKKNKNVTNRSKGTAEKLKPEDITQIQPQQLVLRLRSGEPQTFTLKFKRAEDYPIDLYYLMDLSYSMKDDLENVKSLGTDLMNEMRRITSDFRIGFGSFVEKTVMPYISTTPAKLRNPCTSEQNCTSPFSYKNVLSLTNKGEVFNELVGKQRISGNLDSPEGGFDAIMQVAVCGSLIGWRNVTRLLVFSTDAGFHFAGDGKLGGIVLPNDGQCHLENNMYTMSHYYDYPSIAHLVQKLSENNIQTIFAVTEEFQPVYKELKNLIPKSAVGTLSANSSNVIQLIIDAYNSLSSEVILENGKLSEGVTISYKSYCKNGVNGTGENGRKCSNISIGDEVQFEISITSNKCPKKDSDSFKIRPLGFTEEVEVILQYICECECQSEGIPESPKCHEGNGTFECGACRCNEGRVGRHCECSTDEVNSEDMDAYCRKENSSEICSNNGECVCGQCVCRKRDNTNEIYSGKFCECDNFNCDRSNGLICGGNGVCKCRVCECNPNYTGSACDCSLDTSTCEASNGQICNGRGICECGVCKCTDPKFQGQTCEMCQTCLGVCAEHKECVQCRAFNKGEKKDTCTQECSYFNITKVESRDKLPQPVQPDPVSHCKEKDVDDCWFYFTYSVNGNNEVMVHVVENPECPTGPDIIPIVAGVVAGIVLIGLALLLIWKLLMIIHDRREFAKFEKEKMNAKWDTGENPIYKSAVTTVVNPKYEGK
Sequence of Integrin beta-1 (Homo sapiens) + Integrin alpha-4 (Homo sapiens) (P13612 whole entry, looked up): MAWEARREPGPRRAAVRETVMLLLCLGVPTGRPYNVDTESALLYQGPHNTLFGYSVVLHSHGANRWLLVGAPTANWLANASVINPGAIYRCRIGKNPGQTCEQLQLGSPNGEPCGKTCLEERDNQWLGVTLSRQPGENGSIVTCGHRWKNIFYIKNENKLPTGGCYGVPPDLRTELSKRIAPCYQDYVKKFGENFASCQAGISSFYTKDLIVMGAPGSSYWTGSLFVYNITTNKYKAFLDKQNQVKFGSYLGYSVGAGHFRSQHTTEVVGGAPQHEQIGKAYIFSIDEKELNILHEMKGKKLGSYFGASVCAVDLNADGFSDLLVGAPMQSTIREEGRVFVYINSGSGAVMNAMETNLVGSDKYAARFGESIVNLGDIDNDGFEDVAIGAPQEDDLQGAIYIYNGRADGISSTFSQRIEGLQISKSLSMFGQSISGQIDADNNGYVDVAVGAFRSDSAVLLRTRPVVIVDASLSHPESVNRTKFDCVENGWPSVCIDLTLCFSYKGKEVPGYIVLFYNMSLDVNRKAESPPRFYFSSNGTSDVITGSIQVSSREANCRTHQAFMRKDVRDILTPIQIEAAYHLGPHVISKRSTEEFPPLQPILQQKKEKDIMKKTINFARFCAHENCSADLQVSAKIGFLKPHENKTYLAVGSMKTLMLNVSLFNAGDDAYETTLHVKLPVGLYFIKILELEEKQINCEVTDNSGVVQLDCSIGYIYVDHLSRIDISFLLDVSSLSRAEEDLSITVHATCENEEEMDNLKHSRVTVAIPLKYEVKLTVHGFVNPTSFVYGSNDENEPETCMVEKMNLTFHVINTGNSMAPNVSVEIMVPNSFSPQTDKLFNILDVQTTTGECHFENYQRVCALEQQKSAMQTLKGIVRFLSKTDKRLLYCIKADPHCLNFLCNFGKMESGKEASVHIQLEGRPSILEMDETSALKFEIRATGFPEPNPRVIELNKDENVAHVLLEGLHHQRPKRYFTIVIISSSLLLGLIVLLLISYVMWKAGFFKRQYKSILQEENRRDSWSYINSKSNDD

[8] = superoxide lowering in aged yeast cells, pilot screen, validation compound set (AID 2706;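 active = superoxide response below 65% of plate, a cut near 3 SD across the whole screen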;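 note: yeast exposed to compound for one week at 30 degrees C before staining; 100% = mean of all compound wells on the same plate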); conditions: S. cerevisiae aging, superoxide DHE fluorescence; at 10 µM, stronger effect = lower value
[9] = target: Beta-adrenergic receptor kinase 1 (Homo sapiens) (UniProt P25098); assay: GRK2 binders displacing RNA aptamer, biochemical, validation, human GRK2, bead flow cytometry (AID 488806;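 active = aptamer binding inhibition above 30%, about 3 SD of noise from non-fluorescent compounds; inactive = inhibition at or below 30%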); conditions: bead-bound GRK2, FAM-aptamer displacement, at 10 µM, stronger effect = higher value
Sequence of Beta-adrenergic receptor kinase 1 (Homo sapiens) (P25098 whole entry, looked up): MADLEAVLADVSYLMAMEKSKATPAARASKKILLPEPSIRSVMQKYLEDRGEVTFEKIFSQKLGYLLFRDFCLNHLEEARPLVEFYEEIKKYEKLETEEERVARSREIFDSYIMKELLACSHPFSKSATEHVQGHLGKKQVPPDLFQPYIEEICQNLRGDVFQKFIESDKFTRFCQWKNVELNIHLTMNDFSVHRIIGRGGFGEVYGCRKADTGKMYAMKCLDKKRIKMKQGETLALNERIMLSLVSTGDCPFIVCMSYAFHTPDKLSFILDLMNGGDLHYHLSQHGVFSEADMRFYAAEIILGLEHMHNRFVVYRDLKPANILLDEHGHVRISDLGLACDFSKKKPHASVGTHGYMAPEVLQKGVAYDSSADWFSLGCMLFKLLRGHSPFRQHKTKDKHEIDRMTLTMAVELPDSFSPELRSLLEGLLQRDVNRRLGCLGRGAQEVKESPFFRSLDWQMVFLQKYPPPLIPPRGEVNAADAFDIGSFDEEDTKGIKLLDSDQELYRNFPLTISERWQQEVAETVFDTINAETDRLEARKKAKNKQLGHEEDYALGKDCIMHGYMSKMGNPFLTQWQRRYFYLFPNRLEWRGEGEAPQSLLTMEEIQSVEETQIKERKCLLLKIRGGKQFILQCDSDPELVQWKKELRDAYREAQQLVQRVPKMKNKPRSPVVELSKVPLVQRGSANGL

[10] = target: AP-2 complex subunit beta (Homo sapiens) (UniProt P63010); assay: inhibitors of arrestin peptide binding to AP2, pilot screen, biochemical, validation set, GST-AP2 beads, flow cytometry (AID 504541;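 active = inhibition above 54%, about 3 SD of non-fluorescent compounds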;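 note: AP2 carries R879A mutation and is captured from E. coli lysate; bead-bound FITC arrestin peptide fluorescence measuring arrestin peptide binding to AP2; 0% = DMSO wells and 100% = excess unlabeled arrestin peptide control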); conditions: FITC arrestin peptide, at 10 µM, stronger effect = higher value, AP2 beta2 appendage fragment, R879A mutant
Sequence of AP-2 complex subunit beta (Homo sapiens) (P63010 whole entry, looked up, the tested form may be a part, one chain of several): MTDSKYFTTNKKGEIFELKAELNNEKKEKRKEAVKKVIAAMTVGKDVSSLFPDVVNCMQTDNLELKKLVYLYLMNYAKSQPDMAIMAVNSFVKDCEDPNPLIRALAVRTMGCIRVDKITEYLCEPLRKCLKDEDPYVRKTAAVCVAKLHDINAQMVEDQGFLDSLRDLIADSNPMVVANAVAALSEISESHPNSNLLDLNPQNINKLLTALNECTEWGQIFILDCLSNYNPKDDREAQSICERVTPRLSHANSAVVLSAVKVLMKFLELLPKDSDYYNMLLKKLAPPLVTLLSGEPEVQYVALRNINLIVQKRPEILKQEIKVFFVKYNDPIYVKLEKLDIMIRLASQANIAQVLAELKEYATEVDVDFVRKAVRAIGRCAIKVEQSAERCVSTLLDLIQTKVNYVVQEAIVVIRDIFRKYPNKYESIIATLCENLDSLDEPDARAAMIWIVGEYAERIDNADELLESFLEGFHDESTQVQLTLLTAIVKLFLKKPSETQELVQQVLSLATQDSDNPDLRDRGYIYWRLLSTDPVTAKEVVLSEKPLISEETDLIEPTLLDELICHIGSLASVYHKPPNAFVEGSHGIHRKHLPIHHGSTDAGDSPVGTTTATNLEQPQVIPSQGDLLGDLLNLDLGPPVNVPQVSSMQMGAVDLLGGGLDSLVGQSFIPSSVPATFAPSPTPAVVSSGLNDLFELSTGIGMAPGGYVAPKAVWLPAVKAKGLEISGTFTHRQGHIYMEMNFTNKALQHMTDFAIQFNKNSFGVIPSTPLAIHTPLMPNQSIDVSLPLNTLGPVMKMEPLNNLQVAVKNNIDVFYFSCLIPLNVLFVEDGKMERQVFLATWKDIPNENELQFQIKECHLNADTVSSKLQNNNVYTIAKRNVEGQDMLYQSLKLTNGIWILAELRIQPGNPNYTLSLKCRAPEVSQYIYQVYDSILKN

[11] = yeast V-ATPase proton transport modulators, S. cerevisiae, pHLuorin, HTS validation (AID 504600; in the data active = response above about 15%;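 note: plate controls were DMSO for no effect and reference compound for full effect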); conditions: S. cerevisiae pHLuorin cytosolic pH, at 10 µM, stronger effect = higher value
[12] = tested on: anti-desmoglein-3 scFv antibody binding to human DSG3; assay: inhibitors of anti-DSG3 scFv binding to DSG3, pilot screen, biochemical, validation compound set, bead-based, flow cytometry (AID 588368;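 active = binding below the plate cutoff, the plate median minus 3 SD, with a reading above zero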;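 note: signal is the median channel fluorescence of bead-bound GFP antibody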); conditions: Protein G beads, DSG3-Fc, scFv-GFP binding, at 10 µM, stronger effect = lower value
[13] = inhibitors of fungal efflux pumps CDR1, CDR2, MDR1, pilot screen, validation compound set, multiplex, phenotypic (AID 588506;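 active = efflux inhibition above 0.42, the validation set average plus 4 SD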;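 note: Nile Red retained in cells so higher fluorescence means more efflux inhibition; 0 = negative control wells and 1 = enniatin B 25 µM full block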); conditions: S. cerevisiae pump-expressing triplex, Nile Red efflux flow cytometry; at 10 µM; stronger effect = higher value; the pumps come from Candida albicans
[14] = target: ATP-binding cassette sub-family B member 6 (Homo sapiens) (UniProt Q9NP58); assay: ABCB6 transporter inhibitors, pilot screen, K562-ABCB6 cells, flow cytometry, validation set (AID 588550;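 active = inhibition above the screen-wide mean plus 3 SD, about 51%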;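 note: 0% = DMSO wells and 100% = benzethonium chloride 70 µM positive control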); conditions: K562-ABCB6 porphyrin accumulation, 1 h, at 10 µM, stronger effect = higher value
Sequence of ATP-binding cassette sub-family B member 6 (Homo sapiens) (Q9NP58 whole entry, looked up): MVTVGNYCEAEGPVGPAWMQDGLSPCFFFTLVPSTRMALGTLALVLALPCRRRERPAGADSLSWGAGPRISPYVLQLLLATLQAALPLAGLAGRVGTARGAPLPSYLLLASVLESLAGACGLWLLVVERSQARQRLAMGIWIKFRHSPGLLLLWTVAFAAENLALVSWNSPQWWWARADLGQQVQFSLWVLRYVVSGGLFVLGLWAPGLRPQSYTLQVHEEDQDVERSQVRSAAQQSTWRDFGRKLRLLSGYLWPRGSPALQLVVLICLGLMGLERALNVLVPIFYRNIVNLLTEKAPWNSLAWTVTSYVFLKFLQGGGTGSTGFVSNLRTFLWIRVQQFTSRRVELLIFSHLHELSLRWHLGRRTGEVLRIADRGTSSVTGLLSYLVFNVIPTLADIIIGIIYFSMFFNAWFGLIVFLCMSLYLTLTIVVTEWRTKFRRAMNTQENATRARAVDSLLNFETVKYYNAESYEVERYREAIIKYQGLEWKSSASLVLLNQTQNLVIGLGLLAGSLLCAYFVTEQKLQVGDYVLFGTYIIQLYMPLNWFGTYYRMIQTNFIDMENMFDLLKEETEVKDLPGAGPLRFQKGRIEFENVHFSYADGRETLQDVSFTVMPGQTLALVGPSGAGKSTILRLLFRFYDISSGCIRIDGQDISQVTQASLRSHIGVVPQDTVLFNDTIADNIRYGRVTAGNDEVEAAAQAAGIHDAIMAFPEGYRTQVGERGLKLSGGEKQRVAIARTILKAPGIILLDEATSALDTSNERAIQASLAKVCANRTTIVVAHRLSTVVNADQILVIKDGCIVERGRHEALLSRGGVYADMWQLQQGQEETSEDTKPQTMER

[15] = promoters of myeloid differentiation in arrested cells, primary screen, cell-based, GFP/MAC1 double positive, flow cytometry, validation set (AID 588685); conditions: ER-HoxA9 marrow cells, stronger effect = higher value, normalized: vehicle 0, fulvestrant 100;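 note: compound exposure lasts four days before antibody staining and flow analysis; 0% = DMSO wells and 100% = 5 µM fulvestrant positive control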

Row | Compound | percent of DMSO control GFP [1] | GFP response vs DMSO [2] | percent response of DMSO control [3] | GFP response vs DMSO [4] | GFP response, % of DMSO [5] | double positive events [6] [%] | vesicle binding response [6] | inhibition [7] | superoxide response (% of plate) [8] | aptamer binding inhibition [9] | inhibition [10] | response [11] | binding (% of control) [12] | efflux inhibition (fraction of control) [13] | inhibition [14] | differentiation response [15]
1 | CC#C[C@]1(O)CC[C@H]2[C@@H]3CCC4=CC(=O)CCC4=C3[C@@H](c3ccc(N(C)C)cc3)C[C@@]21C | 103% (inactive) | 103% (inactive) | 110% (inactive) | 87.3% (inactive) | 102% (inactive) | 56.3 | 187% (inactive) | -10.5% (inactive) | 94.9% (inactive) | 9% (inactive) | 25.2% (inactive) | 0.03% (inactive) | 94.6% (inactive) | -0.16 (inactive) | 3% (inactive) | -16.4% (inactive)
2 | CN(C)CCC(c1ccc(Br)cc1)c1ccccn1 (stereo not given) | 103% (inactive) | 101% (inactive) | 94.9% (inactive) | 97.4% (inactive) | 100% (inactive) | 56.9 | 182% (inactive) | 36.1% (inactive) | 106% (inactive) | 2% (inactive) | -4.8% (inactive) | 2.41% (inactive) | 103% (inactive) | 0.18 (inactive) | 12% (inactive) | -1.82% (inactive)
3 | CC(C)Oc1ccc(C(CC(=O)O)c2ccc(F)cc2)cc1 (stereo not given) | 102% (inactive) | 108% (inactive) | 92% (inactive) | 113% (inactive) | 90.4% (inactive) | 62.7 | 164% (inactive) | 9.09% (inactive) | 105% (inactive) | 5% (inactive) | -6.35% (inactive) | 3.61% (inactive) | 96.7% (inactive) | 0.18 (inactive) | 5% (inactive) | -18% (inactive)
4 | CC[N+](C)(CC)CCOC(=O)C(O)(c1ccccc1)C1CCCCC1 (stereo not given) | 101% (inactive) | 103% (inactive) | 105% (inactive) | 105% (inactive) | 103% (inactive) | 57.8 | 175% (inactive) | -32.9% (inactive) | 102% (inactive) | -3% (inactive) | -1.88% (inactive) | 6.06% (inactive) | 98.5% (inactive) | -0.01 (inactive) | -1% (inactive) | 0% (inactive)
5 | COc1ccc(-c2[nH]ncc2C=O)cc1OC | 99.3% (inactive) | 96.9% (inactive) | 106% (inactive) | 91.3% (inactive) | 95.8% (inactive) | 52 | 201% (inactive) | -1.17% (inactive) | 93.7% (inactive) | 2% (inactive) | 11.3% (inactive) | 3.37% (inactive) | 101% (inactive) | -0.12 (inactive) | 8% (inactive) | -11.5% (inactive)
